We go through 39 compounds from PubChem BioAssay (EPA / NIEHS).

A structure can be active in one record and inactive in another. Calls of active or inactive are those of the source. The calls were made as follows: active = hit-call score of the fitted dose curve at least 0.9, where 1 is the maximum; inactive = score below 0.9.

The assay is described as follows: ATG_GRE_CIS: Attagene CIS-FACTORIAL HepG2 Assay for human Glucocorticoid Response Elements (GRE) (AID 2282947). As to conditions: HepG2 GRE cis-reporter, Attagene multiplex mRNA; actives raise or lower the signal. The protocol: ATG_CIS is a cell-based, multiplexed-readout assay that uses HepG2, a human liver cell line, with measurements taken at 24 hours after chemical dosing in a 24-well plate.ATG_GRE_CIS is one of 52 assay component(s) measured or calculated from the ATG_CIS assay. It is designed to make measurements of mRNA induction, a form of inducible reporter, as detected with fluorescence intensity signals by Reverse transcription polymerase chain reaction (RT-PCR) and Capillary electrophoresis technology.Data from the assay component ATG_GRE_CIS was analyzed into 1 assay endpoint. This assay endpoint, ATG_GRE_CIS, was analyzed with bidirectional fitting relative to DMSO as the negative control and baseline of activity. Using a type of inducible reporter, measures of mRNA for gain or loss-of-signal activity can be used to understand the reporter gene at the transcription factor-level as they relate to the gene NR3C1. Furthermore, this assay endpoint can be referred to as a primary readout, because this assay has produced multiple assay endpoints where this one serves a reporter gene function. To generalize the intended target to other relatable targets, this assay endpoint is annotated to the nuclear receptor intended target family, where the subfamily is steroidal.
Human liver HepG2 cells are transiently transfected with multiple reporter transcription units (MRTUs) in 6-well plates using FuGene 6 reagent (Roche; 3 ml FuGene/1 mg DNA). The MRTU constructs are regulated by a cis-regulating element (promoter). […] A major difference between the CIS and TRANS system is that in CIS activities of endogenous TFs are measured, whereas the TRANS assay evaluates changes in activities of exogenous, chimeric NR-Gal4 proteins. […] At the end of 24 hour incubation, total RNA was isolated using TriZol reagent (Invitrogen). The isolated RNA is then reverse-transcribed using oligo(dT) primer and Mo-MLV reverse transcriptase (Invitrogen) with DNAse I (Ambion) treatment for 30 min. The one-tenth of the produced cDNA was amplified by PCR using Taq DNA polymerase (Invitrogen) and two reporter sequence-specific primers. The PCR products were fluorescently labeled by primer extension with 6-arboxyfluorescein (6-FAM) 5'-labeled reporter sequence-specific primer (2 min at 95 C, 20 s at 68 C and 10 min at 72 C) and these products were digested with 5U of HpaI (New England Biolabs) for 2h at 37 C. The fragments were purified using Qiaquick PCR columns (Qiagen), analyzed on an ABI 3130xL genetic analyzer (Applied Biosystems) with peak positions identified by using a set of X-rhodamine (ROX)-labeled MapMarker1000 molecular weight standards (BioVentures). The raw capillary electrophoresis data was processed using Attagraph software (Attagene).
Take `C[C@]12CCC(=O)C[C@@H]1CC[C@@H]1[C@@H]2CC[C@]2(C)[C@@H](O)CC[C@@H]12`: the compound was classed as inactive.

In the case of `Nc1ccc(-c2ccc(N)c(Cl)c2)cc1Cl`, the outcome was inactive.

Take `O=C(c1ccccc1)C(Cl)Cl`: the result was inactive.

On to `CCC[CH2][Sn]([CH2]CCC)([CH2]CCC)[O]C(=O)c1ccccc1`, for which the result was inactive.

In the case of `O=CC=O`, the outcome was inactive.

`CCOP(=O)(CN(CCO)CCO)OCC`: the result was inactive.

As for `CCCCCCCCc1ccc(O)cc1`, the result was inactive.

For the compound `COc1cccc(C=O)c1`, the compound was classed as inactive.

As for `CNC(=O)O/N=C/C(C)(C)S(C)=O` (stereo not given), the compound was called inactive.

In the case of `CC(C)(c1ccccc1)c1ccc(O)c(C(C)(C)c2ccccc2)c1`, the call was inactive.

For `CCCCC(CC)CO[N+](=O)[O-]` (stereo not given), the compound was called inactive.

Turning to `CC(=O)OC(c1ccccc1)C(Cl)(Cl)Cl` (stereo not given), the compound was classed as inactive.

Consider `O=S(=O)(c1ccc(Cl)cc1)c1ccc(Cl)cc1`, for which the compound was called inactive.

As for `C[C@H]1O[C@@H](O[C@H]2[C@@H](O)C[C@H](O[C@H]3[C@@H](O)C[C@H](O[C@H]4CC[C@@]5(C)[C@H](CC[C@@H]6[C@@H]5CC[C@]5(C)[C@@H](C7=CC(=O)OC7)CC[C@]65O)C4)O[C@@H]3C)O[C@@H]2C)C[C@H](O)[C@@H]1O`, the AC50 was 0.123 µM (active).

Regarding `BrCCBr`, the outcome was inactive.

With `CC(C)(C)CC(C)(C)c1ccc(O)cc1`, the result was inactive.

Take `ClC(Cl)=C(Cl)C(Cl)=C(Cl)Cl`: the AC50 is 165 µM (active).

Take `OCC(O)CCl` (stereo not given): the result was inactive.

Turning to `C=CC(=O)N(C)C`, the outcome was inactive.

Take `COC[C@H](C)N(C(=O)CCl)c1c(C)csc1C`: the result was inactive.

Regarding `CC(C)(c1ccc(OCC2CO2)cc1)c1ccc(OCC2CO2)cc1` (stereo not given), the compound was classed as inactive.

For the compound `CN(C)N=O`, the outcome was inactive.

Regarding `CC(C)CCCCCCOC(=O)c1ccccc1C(=O)OCCCCCCC(C)C`, the call was inactive.

Turning to `CCC[CH2][Sn]([Cl])([Cl])[Cl]`, the compound was classed as inactive.

For the compound `Nc1ccc(Cl)cc1C(=O)c1ccccc1`, the result was inactive.

Take `ClCC(Cl)CCl`: the compound was classed as inactive.

In the case of `Cn1sc(Cl)cc1=O`, the call was inactive.

`C=CC#N`: the outcome was inactive.

On to `CNC`, for which the outcome was inactive.

For the compound `CCC1(c2ccc(N)cc2)CCC(=O)NC1=O` (stereo not given), the compound was called inactive.

For `Cl/C=C/Cl`, the compound was classed as inactive.

For the compound `CC(=O)C(Cl)C(=O)N(C)C` (stereo not given), the compound was called inactive.

Turning to `COc1cc(OC)nc(NC(=O)NS(=O)(=O)c2ncccc2C(=O)N(C)C)n1`, the compound was classed as inactive.

As for `O=C(CCl)CCl`, the AC50 is 33.4 µM (active).

For `Oc1c(I)cc(I)cc1I`, the result was inactive.

In the case of `O=C1CCCN1`, the call was inactive.

As for `O=C1C2(Cl)C3(Cl)C4(Cl)C(Cl)(Cl)C5(Cl)C3(Cl)C1(Cl)C5(Cl)C24Cl` (stereo not given), the call was inactive and the AC50 is 5.27 µM (active).

Regarding `COC(=O)Cc1ccccc1`, the result was inactive.

For the compound `C1CCC(NC2CCCCC2)CC1`, the result was inactive.
